Measured values as given in PubChem BioAssay (NCI).
Compounds without any hit were thinned out: in the full panel of roughly 83,000, 20% have a hit.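 Plates (96-well) were seeded with cells, treated with compound at one concentration, and incubated for 48 hours before percent growth was determined.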 Unmarked numbers belong to inactive results. Calls of active or inactive are those of the source. The calls were made as follows: active = growth percent below 10; inactive = the rest.

Tested on: MDA-MB-468 breast
Test: NCI-60 one-dose screen, 48 h (100 = growth as untreated, 0 = no growth, -100 = all killed)
Details: 10 µM unless noted

Row | SMILES | growth
1 | COc1ccccc1C(=O)/C=C/c1cc2cccc(OC)c2[nH]c1=O | -43.9% (active)
2 | Cc1ccc(/C=C/c2nn3c(-c4ccco4)nnc3s2)cc1 | 116%
3 | N=C(N)c1ccc(-c2ccc(-c3cccs3)o2)cc1 | -40.5% (active)
4 | O=C(O)CCCc1cnc2c3sccc3nc(SCc3c(Cl)cccc3Cl)n12 | 60.9%
5 | NC1=CC(=O)c2cccnc2C1=O | -50.8% (active)
6 | CCOc1ccc(C(=O)NCC(C)C)cc1 | 105%
7 | COc1ccc(C(=O)c2cc(OC)c(OC)c(OC)c2)cc1OC(=O)C(Cl)(Cl)Cl | 35.8%
8 | Cc1sc2nc(NCCN)[nH]c(=O)c2c1C | 80%
9 | O=C1CN(c2ccccc2)C(=O)C1C(=O)Nc1ccc(Cl)c(Cl)c1 (stereo not given) | 19.2% [100 µM]
10 | CCCCN(CC)CCCCCCCCCCN1CCCc2cc(OC)ccc21 | 40.8%
11 | O=c1[nH]nc(SC2CCCCC2)c(=O)[nH]1 | 116%
12 | CCCOc1ccc2nc(NC(=O)OC)[nH]c2c1 | -3.99% (active)
13 | CC(C)=C(NC(=O)c1ccccc1)C(=O)O | 88.5%
14 | Cc1ccc2c3c(c(=O)[nH]c2c1)C1(C(C#N)=C(N)O3)c2cc(Br)ccc2-c2ccc(Br)cc21 | 6.75% (active)
15 | CCCCCc1ccc(S(=O)(=O)N(C(C)=O)c2cccc(-c3csc(N(CCN4CCN(C)CC4)C(C)=O)n3)c2)cc1 | -10.9% (active)
16 | Clc1ccc(CNc2ccc3nc(CCC4CCCCC4)[nH]c3c2)cc1 | -43.5% (active)
17 | O=C(OCCBr)c1ccc(Cl)c([N+](=O)[O-])c1 | -79.8% (active)
18 | Cc1ccc(-c2noc(C)n2)cc1 | 101%
19 | COc1ccc(-c2nc(-c3nc4ccc(Cl)cc4[nH]3)c3ccccn23)cc1 | 61.5%
20 | COc1ccc(NC(=S)N/N=C/c2ccccc2SSCCC(=O)OC[C@H]2O[C@H](O)[C@H](O)[C@@H](O)[C@@H]2O)cc1 | -8.32% (active)

Row | SMILES | growth
21 | NC(=O)c1cccc([C@@H]2O[C@H](CO)[C@@H](O)[C@H]2O)c1 | 87.7%
22 | COc1cc(-c2ccc(N=Nc3c(O)c(C(=O)Nc4ccccc4OC)cc4ccccc34)c(OC)c2)ccc1N=Nc1c(O)c(C(=O)Nc2ccccc2OC)cc2ccccc12 | 95%
23 | O=[N+]([O-])c1cccc2cc(S(=O)(=O)O)ccc12 | 112%
24 | COc1cc(/C=N\NC(=O)CN2CCN(c3cc4c(cc3F)c(=O)c(C(=O)N/N=C/c3cc(OC)c(OC)c(OC)c3)cn4C3CC3)CC2)cc(OC)c1OC | -31.1% (active)
25 | Cn1c(=O)c2c(c3ccccc31)OC(N)=C(C#N)C21C(=O)c2ccccc2C1=O | 96.4%
26 | NC(=O)c1ccc(-c2c3ccccc3cc3c2ccc2ccccc23)cc1 | -11.3% (active)
27 | CC1(C)N=C(N)N=C(N)N1c1cccc(CN)c1 | 84.8%
28 | COc1ccc(/C(C)=C(\c2ccc(Cl)cc2)c2ccc(OCCN3CCCCCC3)cc2)cc1F | 35.3%
29 | O=C(O)CCCn1c(SCc2c(Cl)cccc2Cl)nc2ccsc2c1=O | -4.76% (active)
30 | Cc1cc(Cl)nc(N(CCNc2ccnc3cc(Cl)ccc23)Cc2ccccn2)n1 | 3.86% (active)
31 | CCCCS(=O)(=O)Oc1ccc(-c2nc(C)c(C(=O)OCC)s2)cc1C=O | 52.1%
32 | CC1(C)CC[C@]2(C(=O)O)CC[C@]3(C)C(=CC[C@@H]4[C@@]5(C)CC/C(=N\OCCC#N)C(C)(C)[C@@H]5CC[C@]43C)[C@@H]2C1 | 106%
33 | COc1cccc(Nc2nc(NCCO)c3ccccc3n2)c1 | 75.7%
34 | COc1cc(NC(=O)Nc2cnc(Nc3ccc(N4CCOCC4)cc3)nc2Oc2ccc(C(F)(F)F)cc2)cc(OC)c1 | 110%
35 | O=C(Nc1ccccc1)Nc1nc2ccc([N+](=O)[O-])cc2[nH]1 | 22.1%
36 | CCCCCCCCCCCCCCCCOCCCOP(=O)(O)C1CCCN(O)C1=O (stereo not given) | -7.42% (active)
37 | COc1cc(/C=C/C(=O)c2ccc(NC(=O)CSc3nnc(-c4ccc(Cl)cc4)n3-c3ccccc3)cc2)cc(OC)c1OC | 72.9%
38 | Cc1nc2nc(SCC(=O)O)[nH]c2c(=O)[nH]1 | 106%
39 | O=S(=O)(O)c1ccc(Cl)cc1 | 105%
40 | O=C1c2ccccc2C(=O)c2sc(Nc3cccc(Cl)c3)nc21 | 13.2%
